Source: PubChem BioAssay AID1347426 (Functional Genomics Laboratory (NCATS/FGL), 2020)
About 1,400 (4.5%) of roughly 31,000 sequences were called active.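 How the source made its calls: active means median seed-adjusted z-score above 1 or below -1; inactive means the rest.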 Many of the other results were omitted from the sample, so actives are more common in it than they were.

Test: Novel Modifiers of Survival Motor Neuron (SMN) Protein: Gene Identification via Genome-wide siRNA Screen;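 further: luminescence tracks full-length SMN protein made from the SMN2 reporter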
Details: HEK293T SMN2-luciferase reporter, siRNA knockdown, 72 h; actives lie on both sides
Summary of the method: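 HEK293T cells stably carrying an SMN2 promoter/splicing cassette–luciferase reporter were reverse-transfected with 1 pmol siRNA per well (druggable-genome library, 3 siRNAs per gene) and grown 72 h at 37 °C. Luminescence, normalized to negative-control siRNA and log10-transformed, was scored as MAD.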

Sequence | median seed-adjusted z-score
GCACGAGCCUUUCUCCAGUTT against RNASE7 | 1.07 (active)
CCUUCAUCCGGAAAUUAAATT against ZIM3 | -0.02 (inactive)
GCCGUGACAUGAUAGGCAUTT against DDX41 | -0.611 (inactive)
CAGCAGAGCCGAUCCAAGATT against GPR37L1 | -0.0348 (inactive)
GCAAAGUGCCGAAACAAGATT against ATF3 | -0.000485 (inactive)
GAAAGACGAGCUUUACCUATT against GSK3A | 0.248 (inactive)
GUGCUAACUCAAUUCCAUATT against SSBP3 | 0.00592 (inactive)
CCCAACAACUGGUAUCUUUTT against CD33 | -0.355 (inactive)
CAUCUGACCCUAACUGAAATT against ZMYND10 | 0.255 (inactive)
CCUUGACUGUGGACAACAATT against PURA | -0.0185 (inactive)
GCAUCGACCUGAUUCACAATT against AP3B2 | -2.45 (active)
GGACAUUCAAUUCAAACCATT against SMAD4 | 0.0746 (inactive)
GCAAGACUUUUGGUCGAAATT against ZNF816A | 0.39 (inactive)
CCCUGUCUAUAAUUUCUUUTT against DGCR8 | -0.266 (inactive)
ACAUGAUCAUCAGUGUGAATT against FABP4 | 0.227 (inactive)
CGAUCAACUCCUUAAAGGATT against FLRT2 | -0.00573 (inactive)
GUAGUGAAGUGUAUCCGGATT against ANXA6 | -1.01 (active)
CCAUCCCACUGGUCACAUUTT against SLC7A8 | -0.134 (inactive)
GAAUCGGCGAUGUACUAGATT against NT5C3 | -0.456 (inactive)
CAAAGACUCUGGAAUGAAUTT against PRICKLE2 | -1.12 (active)
GCCUGUUUCAAGACACUGATT against CRNN | -0.0758 (inactive)
CGGUGGGAUGGGAACGAAATT against DRAP1 | 1.08 (active)
ACAUCUUCAAGGCCCUUUUTT against CTDSP2 | 0.498 (inactive)

Sequence | median seed-adjusted z-score
CCAUGAUACUCCACUCCCATT against GUCA2A | 0.121 (inactive)
GGAUUAGUGAUUAUAUGGATT against NPAS3 | -0.0316 (inactive)
CGGGAUAAUUUUGACAAGATT against NXF2 | -0.0513 (inactive)
GAAUUGGAGAGCACCAAUATT against POLR2B | -4.81 (active)
GCGUGACAGUGAUCCUGUATT against SLC27A5 | 0.441 (inactive)
GAUCCAAAGUAACUAAACATT against HMGN3 | -0.182 (inactive)
AGGCCUUGGUGGAACAUGUTT against PSAP | 0.107 (inactive)
GGGUCUUACGAAUGCGGAATT against ZNF618 | 0.311 (inactive)
ACACCACGCUCAACAUCAATT against ZBED1 | 0.0567 (inactive)
CGCUUACAAGGUCAACAUUTT against S1PR3 | -0.0931 (inactive)
CAUAGUCACAUGAUUAAUATT against POSTN | -0.45 (inactive)
GCAACUCCAAUGUCAGUGATT against TAF9B | -0.0247 (inactive)
UCUACAAGCUGGACCCUGATT against MYO1G | -0.907 (inactive)
GGCUAUUAACCGAAGCAAATT against TSPAN31 | -1.13 (active)
CCAUUGAUGCAACAGGUAATT against USO1 | 0.21 (inactive)
GGGUAAUUGGAACAUGUUUTT against RCN3 | -2.44 (active)
CACUAAAUGUGACUCCUGATT against TTC5 | -0.296 (inactive)
CAGUCUGCCGAAGAAGUAATT against CDC2L1 | -1.14 (active)
GGAAUGCAAUUCUCAGAGATT against LCN2 | 0.123 (inactive)
GAGACCUAACUGUACGUGATT against TSG101 | 1.48 (active)
GGAGAUGUAUUGGUGAGAATT against CYP3A5 | 0.0516 (inactive)
GGACAUGAACCUUAACGAATT against DIAPH2 | -0.0149 (inactive)
AUCAAGUCUUCUUACAAGATT against VDAC2 | 0.648 (inactive)

Sequence | median seed-adjusted z-score
AGAAUGUCUUGAUUGUGGATT against HPRT1 | -0.0463 (inactive)
CCCACUACAGAAGACUUAUTT against SLC4A1 | -0.861 (inactive)
AGCUACAAUUUGAAAGAGATT against RNF144A | -0.185 (inactive)
CAAGGGUAUUAUUCGAGUUTT against PPP1R3A | -0.241 (inactive)
CCCUAUCAAUUUCUAUGGATT against MPP4 | 0.13 (inactive)
CAAUCAUGUCGAGAAAUAATT against TGIF2LX | -0.568 (inactive)
CAUGCGGUCUUAGAAAUGATT against HNRPUL1 | -0.047 (inactive)
CCAUCCCAAAUUUACAACATT against SARS2 | 0.524 (inactive)
AGUUUGAUGUUAUCAAUCUTT against PRKAG1 | 0.431 (inactive)
GAGAAAUCGUGCUCAGUUATT against CNOT8 | 0.375 (inactive)
CUGUUUGACUUCAUCGAGATT against COPG | 0.175 (inactive)
GCCUAGAGGUUUGCCCUGATT against ATHL1 | 0 (inactive)
GGAUCUCAUGAGGCGAAUATT against EIF5 | 0.362 (inactive)
GGCAUGAAGUGAAGGAUGATT against ZNF134 | -0.0978 (inactive)
UAAAAUCUAGGGAUCCAAUTT against POLR2K | -3.72 (active)
GGCUAGCCCUAGUAUGGAATT against CCAR1 | -1.18 (active)
CCAGGCUAUUUGUACCGAUTT against CCR6 | 0.103 (inactive)
CGGUAUGCCUGUGACGACATT against FCER2 | -1.75 (active)
CAGUCGUCAUAAUACUGCATT against SMC4 | 0.646 (inactive)
GAUUGAUAGAGACAAUUCATT against RNGTT | -1.55 (active)
GCAAGUCCCGCAAAAAGAATT against NEIL1 | -0.168 (inactive)
CGCUUGGAGAGGCUACAAATT against FXR2 | -0.133 (inactive)
GAAAGUCCAGAUGAGGAUATT against KLF9 | 0.767 (inactive)
